Hits are enriched below; roughly 2.3% of the tested compounds scored in any of these assays.
CCT chaperon mod = modulators of cytosolic chaperonin (CCT/TRiC) activity; purified chaperonin ATPase assay, HTRF ADP detection, 30 min; activity change, % (test concentration not listed), hits read low; 360,000 compounds, 0.3% hits; in the data active = activity change below about -30%; note: % is set by controls: 0 for no effect and ±100 for the full control effect
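TRiC (40 or 20 nM final, by batch activity) in 30 mM Tris pH 7.4, 100 mM KCl, 5 mM MgCl2, 1 mM DTT was treated with compound at 76 uM single dose, then 10 uM ATP, 30 min at 37 °C. ADP was read by HTRF Transcreener.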
aSyn rescue = inhibitors of alpha-synuclein toxicity in yeast; Yeast expressing alpha-synuclein, growth rescue, BacTiter-Glo, 24 h; 370,000 compounds, 0.14% hits; AID 652106; Potency, µM (series often up to 46.1 µM), inactives show at the top dose growth rescue (activation), usual class: activators; note: potency is the fitted concentration of half-maximal effect; % of control where 0% means no effect; nearly all actives have a fitted effect of over 65% in size
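Rescue of yeast growth: cells expressing toxic alpha-synuclein, induced in galactose at OD600 0.02, incubated with compound 24 h at 30 C. ATP luminescence quantified growth; inhibitors of toxicity appear as activators.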
Abeta rescue = A-beta toxicity reversal in yeast; yeast expressing A-beta42, growth rescue, OD600, 48 h; response scale: 0% DMSO, 100% iron-clioquinol control; Potency, µM (doses to about 46.1 µM), actives largely listed as activators; 410,000 compounds, 0.063% hits; AID 1347071; note: potency is the fitted concentration of half-maximal effect; nearly all actives have a fitted effect of over 55% in size
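Yeast A-beta toxicity model in growth medium with pinned compounds, 48 h at 30 C; growth read as absorbance at 600 nm. Normalized to FeCl3/clioquinol equimolar mix (positive) and DMSO (negative).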
TDP43 rescue = TDP-43 toxicity inhibition in yeast; AID 652104; 410,000 compounds, 1.8% hits; Potency, µM (series often up to 46.1 µM), for inactives: at the top dose growth rescue (activation), hits mostly activators; TDP-43 expressing yeast growth rescue, BacTiter-Glo, 24 h; note: potency is the fitted concentration of half-maximal effect; % of control where 0% means no effect; nearly all actives have a fitted effect of over 50% in size
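Luminescence from BacTiter-Glo reports growth of TDP-43-expressing yeast after 24 hr at 30 deg C with compound. Cells were raffinose-pregrown to mid-log, then seeded in galactose medium at OD600=0.02.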
Mm-Cpn inhibitor = blocks the Methanococcus maripaludis chaperonin Mm-Cpn; purified Mm-Cpn ATPase, ADP Transcreener TR-FRET; Potency, µM (top dose mostly 76.9 µM), without a hit: top-dose activity, negative = inhibition, hits mostly inhibitors; 330,000 compounds, 0.031% hits; note: potency is the fitted concentration of half-maximal effect; % is set by controls: 0 for no effect and ±100 for the full control effect; nearly all actives have a fitted effect of over 80% in size
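Inhibition of chaperonin ATP hydrolysis is measured as reduced ADP production, detected by competitive TR-FRET in which signal falls with ADP. Final enzyme 25 nM and ATP 10 uM, reacted 30 min at 37°C.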
FUS suppressor = FUS proteinopathy suppression in yeast. S. cerevisiae FUS-expressing, growth rescue, OD600, 24 h. Potency, µM (series often up to 76.6 µM), most hits filed as activators. 390,000 compounds, 0.24% hits. AID 1347120;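 note: potency is the fitted concentration of half-maximal effect; plate controls were DMSO vehicle for no effect and reference control for full effect; nearly all actives have a fitted effect of over 55% in size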
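Absorbance at 600 nm, taken 24hr after compound addition, measured rescue of FUS-yeast growth at 30C. Induction used 2% galactose with seeding at OD 0.005. Controls: CP55940 from 92uM final, DMSO only.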
* hit, by the source's call; i = inactive; ? = inconclusive; . = not tested or not shown; [ ] = remark or other dose. Unless noted, calls come from the whole dose curve; as a rule, active = well fitted curve in the direction sought with a large enough effect; inconclusive = small, poorly fitted or top-dose-only effect, or another doubt; inactive = no such curve, though single readings can be large; an effect the other way counts as inactive or inconclusive.

SMILES	CCT chaperon mod	aSyn rescue	Abeta rescue	TDP43 rescue	Mm-Cpn inhibitor	FUS suppressor
COC(=O)[C@]12C[C@H](CC(=O)NCc3ccc(C)o3)C(=O)N(Cc3ccc(Cl)cc3Cl)C1=C[C@H](C(C)C)O[C@@H]2C1CC1	.	.	.	.	.	i
COC(=O)[C@]12C[C@H](CC(=O)N3CCC(c4ccccc4)CC3)C(=O)N(Cc3ccc(Cl)cc3Cl)C1=C[C@H](C(C)(C)C)O[C@@H]2C	.	.	.	.	.	i
COc1cccc(C(=O)Nc2ccc3nc(SCC(=O)N(C)c4ccccc4)sc3c2)c1	.	.	i	8.1%	.	?
COc1cc(OC)c(/C=C/c2ccc3ccccc3[n+]2C)c(OC)c1	.	-20.3%	.	.	.	.
C(=Nc1ccc(/C=C/c2ccnc3ccccc23)cc1)c1ccco1	.	-2.6%	.	.	.	.
O=C1NC(=O)/C(=C/c2ccc3c(c2)OC(F)(F)O3)S1	.	-38.7%	.	.	.	.
COc1cc(-c2cc(OC)c3c(C)oc(C)c3c(=O)c2)ccc1OC(=O)c1ccccc1Cl	.	.	i	13.0%	.	12.6µM*
COc1cccc(CNC(=O)c2cc3n(n2)CCCN(Cc2ccc(C)cc2)C3=O)c1OC	.	.	i	12.3%	.	i
O=C(c1ccccc1)c1ccc(N2CCN(C(=O)c3ccc(F)cc3F)CC2)c(F)c1	0.8	6.0%	i	22.4µM*	.	?
COc1ccc(NN=Nc2ccc([N+](=O)[O-])cc2)cc1	3.7	-8.9%	?	17.8µM*	-1.7%	i
CCOc1ccc(-c2cc(C(F)(F)F)c(C#N)c(SCC(=O)Nc3ccccc3)n2)cc1	.	.	i	11.5%	.	i
NCCC(=O)Nc1ccc(Cl)cc1C(=O)c1ccc[nH]1	.	.	.	.	.	i
CCCCN(CCCC)C(=S)N/N=C/c1c(C)[nH]n(-c2ccccc2)c1=O	-88.6*	21.7%	i	19.3%	2.4%	i
N#CC(C(=O)c1ccccc1Cl)=C1SCCCS1	-4.3	10.5%	i	35.5µM*	1.9%	i
Cn1c(-c2c(N)n(C3CCCC3)c3nc4ccccc4nc23)nc2ccccc21	-1.8	-8.6%	i	12.6µM*	-2.4%	?
CC(C)C[C@H](NC(=O)c1[nH]cnc1C(=O)N[C@H](C)c1ccccc1)C(=O)OC(C)(C)C	0.5	8.5%	i	10.2%	.	i
Oc1ccc(N=Nc2ccccc2)cc1	-1.3	-15.4%	i	17.8µM*	1.3%	i
Cc1nc2ccccc2c(C)c1C(=O)c1ccccc1	0.4	2.8%	i	14.1µM*	2.3%	i
COc1cc(-c2nnc(SCC(=O)NN=Cc3c[nH]c4ccccc34)n2-c2ccccc2)cc(OC)c1OC	.	.	.	.	.	i
Cc1ccc(O)c(-c2cc(-c3ccccc3[N+](=O)[O-])[nH]n2)c1	-0.9	22.4µM*	i	?	0.1%	.
Cc1ccc(CN2CC(C(=O)N3CCN(c4ccccc4Cl)CC3)CC2=O)cc1 (configuration not stated)	0.2	0.3%[1.84 µM]	i	35.5µM*	0.2%	i
CC(C)(C)OC(=O)C[C@@H]1C/C=C\C[C@@H](CC(=O)N(CCO)Cc2ccccc2)C(=O)N[C@H](Cc2c[nH]c3ccccc23)COC1=O	-2.5	2.3%	i	18.6%	2.1%	?
Cc1ccccc1Cn1cc(COC(=O)N(C)Cc2ccccc2)nn1	.	.	.	.	.	i
O=C(NCCc1csc2nc(-c3cccc(F)c3)nn12)c1ccc(Br)o1	.	.	i	35.5µM*	.	i
O=C(COC(=O)/C=C/c1ccc(Cl)cc1)NC1CCCC1	1.9	-11.3%	i	9.4%	-0.2%	i
SMILES	CCT chaperon mod	aSyn rescue	Abeta rescue	TDP43 rescue	Mm-Cpn inhibitor	FUS suppressor
O=C(c1ccc2nc(-c3ccccc3)c(-c3ccccc3)nc2c1)N1CCCCC1	0.9	-0.9%	i	35.5µM*	0.6%	i
O=C(OCCN1C(=O)c2ccccc2C1=O)c1cc(=O)[nH]c2ccccc12	-0.8	2.3%	i	17.9%	-7.1%	i
CC(=O)c1ccc2c(c1)C1C=CCC1C(c1ccncc1)N2 (configuration not stated)	-2.0	5.4%	i	16.5%	0.4%	.
Cc1cc(C)cc(NC(=S)NC(=O)C2CC2)c1	-0.3	-0.7%	i	11.2µM*	0.2%	i
O=C(CN1CCSc2ccccc21)NCc1ccccc1F	.	9.9%	i	12.6µM*	.	i
CSc1c(-c2ccccn2)c(N)nn1C(=O)C1CC1	-1.4	13.4%	i	11.2µM*	?	i
COc1ccc(-c2nsc(SCC(=O)Nc3cc(C)on3)n2)cc1	-1.8	-7.6%	i	10.3%	-1.6%	i
C[C@@H]1CC[C@]2(C(=O)O[C@@H]3O[C@H](CO)[C@@H](O)[C@H](O)[C@H]3O)CC[C@]3(C)C(=CCC4[C@@]5(C)C[C@@H](O)[C@H](O)[C@@](C)(C(=O)O[C@@H]6[C@H](O)C[C@@]7(C)C(CC[C@]8(C)C7CC=C7[C@H]9[C@](C(=O)O[C@@H]%10O[C@H](CO)[C@@H](O)[C@H](O)[C@H]%10O)(CC[C@@H](C)[C@@]9(C)O)CC[C@]78C)[C@@]6(CO)C(=O)O)C5CC[C@]43C)[C@@H]2[C@]1(C)O (some centres not stated)	1.0	1.8%	i	12.4%	1.3%	12.6µM*
Cc1ccc(COC(=O)c2nn(C)c(=O)c3ccccc23)cc1	-5.9	0.5%	i	6.0%	2.3%	i
Cc1ccc(OCC(=O)NNC(=S)NC(=O)C(C)(C)C)c(Br)c1	2.4	23.9%	i	5.01µM*	-0.5%	i
COc1cc2c(cc1OC)CN(C(=O)c1ccc(OC)c([N+](=O)[O-])c1)CC2	2.5	-2.8%	i	3.5%	1.8%	i
Oc1ccccc1/C=N/NC(=S)NC1CC2CCC1C2 (configuration not stated)	-0.1	?	?	?	-0.9%	?
Cc1nc2cc(Oc3nc(NCCN(C)C)nc4ccsc34)ccc2s1	1.8	-1.9%	i	3.5%	.	i
Cc1c(C(=O)Nc2ccccc2)cnn1-c1ccccc1	1.6	0.0%	i	0.0%	.	i
N#C/C(=C\c1ccco1)Sc1nc2ccccc2s1	-2.7	-12.8%	i	15.8µM*	-2.3%	i
COc1ccc(NC(=O)CSc2c3c(nc4ccc(Cl)cc24)CCCC3)cc1Cl	.	.	i	11.2µM*	.	i
CN(C(=O)CCc1nc(-c2ccccc2F)no1)c1ccc(Cl)cc1	.	.	i	22.4µM*	.	i
c1ccc(Cn2ncc3c(Nc4ccccc4)ncnc32)cc1	-2.4	-6.3%	i	12.6µM*	1.9%	i
